# Laboratory results from publication PMC7862700, “An all-to-all approach to the identification of sequence-specific readers for epigenetic DNA modifications on cytosine”.
# Assays:
# Assay in all cases: DAPPL (digital affinity profiling via proximity ligation, sequencing); 10 mM Tris-HCl pH 7.5, 50 mM NaCl, 1 mM DTT, 4% glycerol, room temperature, 30 min; GST-TFs on glutathione beads, 16-mer random dsDNA library, 0.1% formaldehyde crosslink after washing; high values mean tight binding
# Conditions in all cases: protein: recombinant; tags: N-terminal GST; dsDNA, one strand shown
# ELK1 = molecular target: T1, ELK1 (Homo sapiens, UniProt P19419 1-428)
# T1 sequence: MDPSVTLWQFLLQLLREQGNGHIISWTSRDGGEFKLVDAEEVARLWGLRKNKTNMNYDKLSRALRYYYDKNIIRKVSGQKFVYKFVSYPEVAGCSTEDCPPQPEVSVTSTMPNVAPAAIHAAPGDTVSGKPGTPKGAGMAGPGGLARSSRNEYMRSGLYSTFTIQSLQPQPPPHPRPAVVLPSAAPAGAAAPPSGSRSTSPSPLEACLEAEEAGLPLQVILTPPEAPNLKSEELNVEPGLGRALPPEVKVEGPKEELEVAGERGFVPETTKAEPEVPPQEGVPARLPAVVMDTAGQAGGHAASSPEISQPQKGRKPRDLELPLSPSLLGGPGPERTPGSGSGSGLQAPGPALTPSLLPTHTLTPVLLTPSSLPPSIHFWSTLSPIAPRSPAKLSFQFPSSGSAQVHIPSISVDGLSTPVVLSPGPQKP
# Method in brief: (§1)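 GST fusions of human transcription factors were expressed in yeast and captured with glutathione beads. Once given DNA barcodes and pooled alongside a tag-only sample, they were incubated for 30 min at room temperature with 200 nmole of a random double-stranded 16-mer DNA library in Tris/NaCl/DTT/glycerol buffer, then washed, crosslinked (0.1% formaldehyde), proximity-ligated, PCR-amplified and sequenced on an Illumina NextSeq500. The binding signal of each hexamer is its read frequency for a factor divided by its frequency for the tag-only sample.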
# ERG = molecular target: T2, ERG (Homo sapiens, UniProt P11308 1-479)
# T2 sequence: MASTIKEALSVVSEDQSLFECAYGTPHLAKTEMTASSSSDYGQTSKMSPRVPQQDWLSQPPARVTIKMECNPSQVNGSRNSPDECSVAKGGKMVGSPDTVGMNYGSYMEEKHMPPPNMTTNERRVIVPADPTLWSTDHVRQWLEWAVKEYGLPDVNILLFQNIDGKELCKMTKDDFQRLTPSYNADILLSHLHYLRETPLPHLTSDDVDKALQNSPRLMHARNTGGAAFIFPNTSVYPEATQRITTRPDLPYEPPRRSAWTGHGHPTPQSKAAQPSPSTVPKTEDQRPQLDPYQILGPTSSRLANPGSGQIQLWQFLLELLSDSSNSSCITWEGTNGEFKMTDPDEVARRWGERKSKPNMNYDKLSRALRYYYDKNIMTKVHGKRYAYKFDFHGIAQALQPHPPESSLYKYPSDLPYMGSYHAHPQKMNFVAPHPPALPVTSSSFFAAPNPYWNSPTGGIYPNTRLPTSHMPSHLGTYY
# Method in brief: as §1
# EHF = molecular target: T3, EHF (Homo sapiens, UniProt Q9NZC4 1-300)
# T3 sequence: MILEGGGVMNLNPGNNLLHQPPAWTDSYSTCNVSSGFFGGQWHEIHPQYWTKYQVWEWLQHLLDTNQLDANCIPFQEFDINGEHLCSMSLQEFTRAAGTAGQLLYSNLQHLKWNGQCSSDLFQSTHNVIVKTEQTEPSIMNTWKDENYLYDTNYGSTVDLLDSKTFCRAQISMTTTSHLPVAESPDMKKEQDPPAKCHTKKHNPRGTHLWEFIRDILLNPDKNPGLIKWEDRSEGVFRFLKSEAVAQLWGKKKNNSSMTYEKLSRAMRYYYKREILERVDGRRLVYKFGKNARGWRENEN
# Method in brief: as §1
# SPIC = molecular target: T4, SPIC (Homo sapiens, UniProt Q8N5J4 1-248)
# T4 sequence: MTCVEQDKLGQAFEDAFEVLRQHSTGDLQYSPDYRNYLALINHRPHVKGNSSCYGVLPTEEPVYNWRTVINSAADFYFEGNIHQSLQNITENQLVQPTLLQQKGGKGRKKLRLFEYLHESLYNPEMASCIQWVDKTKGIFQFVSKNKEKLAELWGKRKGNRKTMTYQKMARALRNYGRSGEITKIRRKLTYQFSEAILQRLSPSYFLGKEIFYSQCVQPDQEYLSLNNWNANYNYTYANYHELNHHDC
# Method in brief: as §1
# ELF4 = ELF4 (Homo sapiens, UniProt Q99607 1-663)
# Method in brief: as §1
# ELK4 = molecular target: T5, ELK4 (Homo sapiens, UniProt P28324-2 1-405)
# T5 sequence: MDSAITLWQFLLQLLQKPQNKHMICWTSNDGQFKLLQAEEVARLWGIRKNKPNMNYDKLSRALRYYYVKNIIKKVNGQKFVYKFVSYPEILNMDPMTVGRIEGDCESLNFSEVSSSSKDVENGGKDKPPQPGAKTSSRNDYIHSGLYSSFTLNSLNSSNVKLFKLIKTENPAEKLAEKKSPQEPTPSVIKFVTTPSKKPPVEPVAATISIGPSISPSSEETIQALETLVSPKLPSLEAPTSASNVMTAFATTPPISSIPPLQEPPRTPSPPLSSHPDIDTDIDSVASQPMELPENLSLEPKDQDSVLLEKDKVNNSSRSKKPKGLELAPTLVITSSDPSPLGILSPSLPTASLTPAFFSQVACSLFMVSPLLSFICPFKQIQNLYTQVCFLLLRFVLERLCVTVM
# Method in brief: as §1
# ETV1 = ETV1 (Homo sapiens, UniProt P50549 1-477)
# Method in brief: as §1
# ETS2 = molecular target: T6, ETS2 (Homo sapiens, UniProt P15036 1-469)
# T6 sequence: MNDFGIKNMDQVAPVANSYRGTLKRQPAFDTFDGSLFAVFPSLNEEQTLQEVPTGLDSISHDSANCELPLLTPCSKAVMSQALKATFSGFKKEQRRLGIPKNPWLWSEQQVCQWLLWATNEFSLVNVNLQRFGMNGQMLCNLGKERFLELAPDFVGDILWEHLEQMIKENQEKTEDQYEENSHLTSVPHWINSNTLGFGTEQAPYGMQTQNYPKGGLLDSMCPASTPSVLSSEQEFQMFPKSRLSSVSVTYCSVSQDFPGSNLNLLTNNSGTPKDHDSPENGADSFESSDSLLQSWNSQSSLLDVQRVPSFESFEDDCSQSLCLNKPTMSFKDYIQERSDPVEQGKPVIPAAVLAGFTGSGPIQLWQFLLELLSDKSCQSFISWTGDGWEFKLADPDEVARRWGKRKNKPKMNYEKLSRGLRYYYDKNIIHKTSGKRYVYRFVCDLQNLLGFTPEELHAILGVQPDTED
# Method in brief: as §1
# SPDEF = molecular target: T7, SPDEF (Homo sapiens, UniProt O95238 1-335)
# T7 sequence: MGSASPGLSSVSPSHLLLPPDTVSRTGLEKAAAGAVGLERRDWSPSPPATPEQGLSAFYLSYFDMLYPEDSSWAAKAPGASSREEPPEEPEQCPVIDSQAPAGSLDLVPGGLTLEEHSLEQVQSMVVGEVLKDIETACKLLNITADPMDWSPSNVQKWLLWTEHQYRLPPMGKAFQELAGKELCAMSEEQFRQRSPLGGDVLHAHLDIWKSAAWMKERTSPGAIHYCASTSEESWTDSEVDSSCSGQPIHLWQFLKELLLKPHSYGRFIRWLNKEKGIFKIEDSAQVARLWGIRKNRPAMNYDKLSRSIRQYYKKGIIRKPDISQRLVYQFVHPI
# Method in brief: as §1
# ETV3 = molecular target: T8, ETV3 (Homo sapiens, UniProt P41162-2 1-143)
# T8 sequence: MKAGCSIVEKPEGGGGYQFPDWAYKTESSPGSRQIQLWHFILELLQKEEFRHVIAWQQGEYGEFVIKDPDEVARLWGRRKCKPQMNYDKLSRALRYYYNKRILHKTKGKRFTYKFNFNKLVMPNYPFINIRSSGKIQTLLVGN
# Method in brief: as §1
# SPIB = SPIB (Homo sapiens, UniProt Q01892 1-262)
# Method in brief: as §1
# ELK3 = molecular target: T9, ELK3 (Homo sapiens, UniProt P41970 1-407)
# T9 sequence: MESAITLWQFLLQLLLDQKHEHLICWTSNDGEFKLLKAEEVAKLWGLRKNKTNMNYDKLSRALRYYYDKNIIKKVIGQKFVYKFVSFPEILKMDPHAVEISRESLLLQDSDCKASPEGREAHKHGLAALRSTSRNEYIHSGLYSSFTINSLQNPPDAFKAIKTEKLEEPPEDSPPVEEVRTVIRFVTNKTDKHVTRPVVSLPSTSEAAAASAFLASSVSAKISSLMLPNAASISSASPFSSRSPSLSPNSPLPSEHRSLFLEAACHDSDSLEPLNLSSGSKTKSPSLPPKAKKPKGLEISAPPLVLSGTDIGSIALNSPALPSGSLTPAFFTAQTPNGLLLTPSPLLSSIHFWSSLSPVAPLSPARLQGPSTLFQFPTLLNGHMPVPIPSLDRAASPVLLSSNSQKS
# Method in brief: as §1
# ELF3 = molecular target: T10, ELF3 (Homo sapiens, UniProt P78545 1-371)
# T10 sequence: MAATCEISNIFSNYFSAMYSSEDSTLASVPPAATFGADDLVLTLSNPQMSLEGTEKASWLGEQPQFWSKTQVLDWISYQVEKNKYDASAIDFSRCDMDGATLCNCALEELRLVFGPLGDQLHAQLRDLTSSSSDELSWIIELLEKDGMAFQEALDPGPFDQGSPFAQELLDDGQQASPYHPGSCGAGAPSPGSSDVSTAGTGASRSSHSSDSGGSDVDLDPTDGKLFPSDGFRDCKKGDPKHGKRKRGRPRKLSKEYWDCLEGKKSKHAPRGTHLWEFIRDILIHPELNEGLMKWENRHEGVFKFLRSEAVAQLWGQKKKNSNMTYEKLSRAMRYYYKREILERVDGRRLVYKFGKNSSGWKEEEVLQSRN
# Method in brief: as §1
# ERF = molecular target: T11, ERF (Homo sapiens, UniProt P50548 1-548)
# T11 sequence: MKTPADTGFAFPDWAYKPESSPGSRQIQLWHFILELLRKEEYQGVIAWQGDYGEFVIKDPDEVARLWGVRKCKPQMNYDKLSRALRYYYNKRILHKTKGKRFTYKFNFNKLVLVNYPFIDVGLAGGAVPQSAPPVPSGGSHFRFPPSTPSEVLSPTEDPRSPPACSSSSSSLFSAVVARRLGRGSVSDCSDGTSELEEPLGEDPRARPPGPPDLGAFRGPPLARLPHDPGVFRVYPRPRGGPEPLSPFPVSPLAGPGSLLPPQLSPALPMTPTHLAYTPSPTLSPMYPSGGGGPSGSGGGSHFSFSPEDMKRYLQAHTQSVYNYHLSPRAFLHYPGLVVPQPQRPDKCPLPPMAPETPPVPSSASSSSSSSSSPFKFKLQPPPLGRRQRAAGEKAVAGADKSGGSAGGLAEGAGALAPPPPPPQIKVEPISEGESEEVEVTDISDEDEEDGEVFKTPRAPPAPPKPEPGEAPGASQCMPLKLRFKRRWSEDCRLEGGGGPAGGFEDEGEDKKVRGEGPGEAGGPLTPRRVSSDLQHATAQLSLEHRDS
# Method in brief: as §1
# ETV3L = molecular target: T12, ETV3L (Homo sapiens, UniProt Q6ZN32 1-361)
# T12 sequence: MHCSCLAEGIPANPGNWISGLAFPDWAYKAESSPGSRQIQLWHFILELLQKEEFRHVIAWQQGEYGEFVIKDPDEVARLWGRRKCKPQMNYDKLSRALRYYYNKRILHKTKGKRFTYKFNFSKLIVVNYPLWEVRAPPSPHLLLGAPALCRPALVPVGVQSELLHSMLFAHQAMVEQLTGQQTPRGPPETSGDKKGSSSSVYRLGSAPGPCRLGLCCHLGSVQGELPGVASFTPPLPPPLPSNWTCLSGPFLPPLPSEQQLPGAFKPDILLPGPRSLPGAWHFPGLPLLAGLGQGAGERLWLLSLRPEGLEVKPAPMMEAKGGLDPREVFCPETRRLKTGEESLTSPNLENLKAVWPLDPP
# Method in brief: as §1
# ETV7 = molecular target: T13, ETV7 (Homo sapiens, UniProt Q9Y603 1-341)
# T13 sequence: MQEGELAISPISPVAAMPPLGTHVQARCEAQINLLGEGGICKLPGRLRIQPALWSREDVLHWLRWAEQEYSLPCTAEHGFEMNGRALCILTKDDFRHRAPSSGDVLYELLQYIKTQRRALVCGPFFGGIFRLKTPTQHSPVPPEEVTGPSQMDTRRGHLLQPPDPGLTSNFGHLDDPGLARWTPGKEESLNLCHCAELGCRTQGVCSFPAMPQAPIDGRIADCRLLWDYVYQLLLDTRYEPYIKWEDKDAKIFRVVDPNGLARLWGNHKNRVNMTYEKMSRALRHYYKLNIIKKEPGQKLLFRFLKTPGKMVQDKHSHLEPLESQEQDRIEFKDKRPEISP
# Method in brief: as §1
# ETV6 = ETV6 (Homo sapiens, UniProt P41212 1-452)
# Method in brief: as §1
# Chain of ELF4 (Q99607 whole entry): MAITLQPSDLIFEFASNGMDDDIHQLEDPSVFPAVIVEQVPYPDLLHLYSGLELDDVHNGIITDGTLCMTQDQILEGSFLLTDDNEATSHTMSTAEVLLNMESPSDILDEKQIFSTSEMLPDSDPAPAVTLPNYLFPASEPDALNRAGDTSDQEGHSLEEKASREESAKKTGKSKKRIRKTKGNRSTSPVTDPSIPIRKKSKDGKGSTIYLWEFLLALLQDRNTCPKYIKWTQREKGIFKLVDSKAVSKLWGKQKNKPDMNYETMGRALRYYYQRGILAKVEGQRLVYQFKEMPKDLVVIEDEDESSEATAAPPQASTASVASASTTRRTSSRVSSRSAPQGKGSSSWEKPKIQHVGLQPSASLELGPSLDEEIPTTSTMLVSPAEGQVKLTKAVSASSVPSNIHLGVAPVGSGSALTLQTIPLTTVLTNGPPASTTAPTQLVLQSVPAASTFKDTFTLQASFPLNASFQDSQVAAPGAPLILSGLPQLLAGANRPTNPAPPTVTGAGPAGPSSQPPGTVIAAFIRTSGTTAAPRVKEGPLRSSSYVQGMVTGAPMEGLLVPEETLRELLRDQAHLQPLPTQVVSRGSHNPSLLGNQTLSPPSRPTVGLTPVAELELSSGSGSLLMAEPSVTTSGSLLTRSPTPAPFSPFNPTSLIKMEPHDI
# Chain of ETV1 (P50549 whole entry): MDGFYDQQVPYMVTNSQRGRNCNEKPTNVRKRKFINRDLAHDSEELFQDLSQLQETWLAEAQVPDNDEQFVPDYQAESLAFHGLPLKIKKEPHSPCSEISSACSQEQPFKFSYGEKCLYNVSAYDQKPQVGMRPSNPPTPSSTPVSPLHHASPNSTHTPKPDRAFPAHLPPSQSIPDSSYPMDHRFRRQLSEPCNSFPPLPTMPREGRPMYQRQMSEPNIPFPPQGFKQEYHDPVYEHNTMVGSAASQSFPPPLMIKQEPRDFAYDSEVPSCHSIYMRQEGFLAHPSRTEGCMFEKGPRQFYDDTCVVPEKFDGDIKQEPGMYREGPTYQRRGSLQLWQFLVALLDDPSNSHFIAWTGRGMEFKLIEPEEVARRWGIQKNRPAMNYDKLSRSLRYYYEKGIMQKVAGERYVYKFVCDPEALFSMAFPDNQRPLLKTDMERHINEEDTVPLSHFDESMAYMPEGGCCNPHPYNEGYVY
# Chain of SPIB (Q01892 whole entry): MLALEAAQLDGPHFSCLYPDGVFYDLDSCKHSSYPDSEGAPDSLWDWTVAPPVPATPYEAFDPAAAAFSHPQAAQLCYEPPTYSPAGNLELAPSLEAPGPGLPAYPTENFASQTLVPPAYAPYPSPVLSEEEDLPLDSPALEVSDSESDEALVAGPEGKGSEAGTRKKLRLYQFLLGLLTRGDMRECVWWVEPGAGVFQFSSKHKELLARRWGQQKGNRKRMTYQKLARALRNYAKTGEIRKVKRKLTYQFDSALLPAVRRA
# Chain of ETV6 (P41212 whole entry): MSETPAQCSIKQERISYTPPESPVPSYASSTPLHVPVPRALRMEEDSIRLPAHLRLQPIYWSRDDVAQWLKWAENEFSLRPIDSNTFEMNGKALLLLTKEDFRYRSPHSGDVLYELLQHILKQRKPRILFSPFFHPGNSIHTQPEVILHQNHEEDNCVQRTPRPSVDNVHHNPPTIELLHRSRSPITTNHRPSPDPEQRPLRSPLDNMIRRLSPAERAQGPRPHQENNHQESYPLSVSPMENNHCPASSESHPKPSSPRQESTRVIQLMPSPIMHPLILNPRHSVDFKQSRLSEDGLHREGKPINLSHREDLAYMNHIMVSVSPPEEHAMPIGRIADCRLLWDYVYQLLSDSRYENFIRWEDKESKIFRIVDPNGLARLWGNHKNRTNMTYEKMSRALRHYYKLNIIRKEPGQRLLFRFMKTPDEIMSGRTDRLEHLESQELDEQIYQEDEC
Sequence,binding signal (ELK1),binding signal (ERG),binding signal (EHF),binding signal (SPIC),binding signal (ELF4),binding signal (ELK4),binding signal (ETV1),binding signal (ETS2),binding signal (SPDEF),binding signal (ETV3),binding signal (SPIB),binding signal (ELK3),binding signal (ELF3),binding signal (ERF),binding signal (ETV3L),binding signal (ETV7),binding signal (ETV6)
GCTAAG,"1.08 fold enrichment (6-mer frequency, TF over GST control)","1.01 fold enrichment (6-mer frequency, TF over GST control)","1.05 fold enrichment (6-mer frequency, TF over GST control)","1.08 fold enrichment (6-mer frequency, TF over GST control)","1.06 fold enrichment (6-mer frequency, TF over GST control)","1.18 fold enrichment (6-mer frequency, TF over GST control)","1 fold enrichment (6-mer frequency, TF over GST control)","1.04 fold enrichment (6-mer frequency, TF over GST control)","1.11 fold enrichment (6-mer frequency, TF over GST control)","1.04 fold enrichment (6-mer frequency, TF over GST control)",,,,,,,
TCGAGC,,"1.03 fold enrichment (6-mer frequency, TF over GST control)",,"1.04 fold enrichment (6-mer frequency, TF over GST control)","1.03 fold enrichment (6-mer frequency, TF over GST control)","1.11 fold enrichment (6-mer frequency, TF over GST control)","1.08 fold enrichment (6-mer frequency, TF over GST control)",,"1.08 fold enrichment (6-mer frequency, TF over GST control)","1.03 fold enrichment (6-mer frequency, TF over GST control)","1.1 fold enrichment (6-mer frequency, TF over GST control)","1.01 fold enrichment (6-mer frequency, TF over GST control)","1 fold enrichment (6-mer frequency, TF over GST control)","1.03 fold enrichment (6-mer frequency, TF over GST control)","1.15 fold enrichment (6-mer frequency, TF over GST control)","1.09 fold enrichment (6-mer frequency, TF over GST control)","1.02 fold enrichment (6-mer frequency, TF over GST control)"
